Outcome and AC50 data for 28 compounds are collected here from PubChem BioAssay (EPA / NIEHS).

Assay [1] addresses Cellular tumor antigen p53 (Homo sapiens) (UniProt P04637). Briefly: TOX21_p53_BLA_p2_ratio: Tox21 HCT-116 p53 Agonism Beta-lactamase Assay, Ratio, Phase 2 (AID 2283592). Put shortly:
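Read-out is the blue/green (460/530 nm, 405 nm excitation) ratio after 2 h CCF4-AM loading, fitted as gain versus DMSO. Compounds, pinned at 217-fold dilution from DMSO stocks, stayed 16 h on HCT-116 beta-lactamase reporter cells seeded 5 h earlier.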

A short description of assay [2]: TOX21_p53_BLA_p4_viability: Viability Assessment in the Tox21 HCT-116 p53 Agonism Beta-lactamase Assay, Phase 4 (AID 2283597).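 Note: hits lower the luminescence signal meaning cytotoxicity.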 Put shortly:
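Cytotoxicity as reduced cellular ATP (CellTiter-Glo luminescence, 30 min room temperature), measured in the same wells following the CCF4 FRET p53 reading. Human HCT-116 cells received compounds in DMSO (217-fold dilution) for 16 h.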

In assay [3] the target is Cellular tumor antigen p53 (Homo sapiens) (UniProt P04637). Briefly: TOX21_p53_BLA_p5_ratio: Tox21 HCT-116 p53 Agonism Beta-lactamase Assay, Ratio, Phase 5 (AID 2283599). In short, it runs like this: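 HCT-116 p53-bla cells (4000/well) plated 5 h, dosed with compound (217-fold DMSO dilution) for 16 h at 37 C; CCF4-AM substrate 2 h at room temperature. Activity is the 460/530 nm emission ratio (405 nm excitation), fitted in gain-of-signal direction versus DMSO.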
Cellular tumor antigen p53 (Homo sapiens), sequence (P04637 whole entry, looked up): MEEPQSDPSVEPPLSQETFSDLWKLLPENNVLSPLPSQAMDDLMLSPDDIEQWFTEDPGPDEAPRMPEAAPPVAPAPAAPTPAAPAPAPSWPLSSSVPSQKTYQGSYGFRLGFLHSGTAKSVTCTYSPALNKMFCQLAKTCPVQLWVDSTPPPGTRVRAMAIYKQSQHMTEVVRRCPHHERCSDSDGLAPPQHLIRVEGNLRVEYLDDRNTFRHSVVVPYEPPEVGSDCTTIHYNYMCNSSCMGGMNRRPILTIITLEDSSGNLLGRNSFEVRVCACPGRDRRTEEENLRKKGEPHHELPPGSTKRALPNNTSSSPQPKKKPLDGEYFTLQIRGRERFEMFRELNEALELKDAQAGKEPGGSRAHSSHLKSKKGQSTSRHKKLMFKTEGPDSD

The target is the same in assay [4]. Briefly: TOX21_p53_BLA_p3_ratio: Tox21 HCT-116 p53 Agonism Beta-lactamase Assay, Ratio, Phase 3 (AID 2283596). In short, it runs like this:
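Cells were seeded at 4000/well, rested 5 h at 37C, then dosed with DMSO compound solutions (217-fold dilution) for 16 h. CCF4-AM substrate was loaded for 2 h at room temperature, and the 460/530 nm emission ratio was fitted for gain of signal versus DMSO.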

Assay [5] has the same target. Briefly: TOX21_p53_BLA_p4_ratio: Tox21 HCT-116 p53 Agonism Beta-lactamase Assay, Ratio, Phase 4 (AID 2283601). Put shortly:
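HCT-116 p53 beta-lactamase reporter cells (4000/well) preincubated 5 h, then compound (217-fold dilution of DMSO stock) for 16 h at 37C. CCF4-AM substrate added 2 h at room temperature; 460/530 nm emission ratio fitted upward versus DMSO.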

Assay [6] can be described thus: TOX21_p53_BLA_p5_viability: Viability Assessment in the Tox21 HCT-116 p53 Agonism Beta-lactamase Assay, Phase 5 (AID 2283600). In short, it runs like this: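 Viability came from CellTiter-Glo ATP luminescence, read after 30 min at room temperature. Before this, HCT-116 p53-bla cells (4000/well) had 16 hours of compound exposure at 37C, with DMSO stocks diluted 217-fold on transfer.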

The nature of assay [7]: TOX21_p53_BLA_p3_viability: Viability Assessment in the Tox21 HCT-116 p53 Agonism Beta-lactamase Assay, Phase 3 (AID 2283593).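 Note: cells exposed to compound for 16 h before reading.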 In short, it runs like this:
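HCT116 cells, 4000/well, dosed 5 h after plating by pin transfer (217-fold dilution from DMSO stock) and incubated 16 h at 37C, 5% CO2. Viability read as ATP luminescence with CellTiter-Glo after 30 min at room temperature.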

In assay [8] the target is PGR (gene 5241) (UniProt P06401). Briefly: TOX21_PR_BLA_Followup_Antagonist_ratio: Tox21 HEK293 Progesterone Receptor (PR) Antagonism Beta-lactamase Follow-Up Assay, Ratio (AID 2283934).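 Note: PR-UAS-bla HEK293T cells stimulated with 1 nM R5020 agonist for 16 hr.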 Put shortly: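 Readout is the blue/green (ch2/ch1) substrate cleavage ratio after 2 hours at room temperature, following 16 hr co-treatment of PR-bla HEK293T cells with compound and 1nM promegestone. Multiplexed CellTiter-Glo viability flags cytotoxicity; DMSO baseline.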
PGR (gene 5241), sequence (P06401 whole entry, looked up): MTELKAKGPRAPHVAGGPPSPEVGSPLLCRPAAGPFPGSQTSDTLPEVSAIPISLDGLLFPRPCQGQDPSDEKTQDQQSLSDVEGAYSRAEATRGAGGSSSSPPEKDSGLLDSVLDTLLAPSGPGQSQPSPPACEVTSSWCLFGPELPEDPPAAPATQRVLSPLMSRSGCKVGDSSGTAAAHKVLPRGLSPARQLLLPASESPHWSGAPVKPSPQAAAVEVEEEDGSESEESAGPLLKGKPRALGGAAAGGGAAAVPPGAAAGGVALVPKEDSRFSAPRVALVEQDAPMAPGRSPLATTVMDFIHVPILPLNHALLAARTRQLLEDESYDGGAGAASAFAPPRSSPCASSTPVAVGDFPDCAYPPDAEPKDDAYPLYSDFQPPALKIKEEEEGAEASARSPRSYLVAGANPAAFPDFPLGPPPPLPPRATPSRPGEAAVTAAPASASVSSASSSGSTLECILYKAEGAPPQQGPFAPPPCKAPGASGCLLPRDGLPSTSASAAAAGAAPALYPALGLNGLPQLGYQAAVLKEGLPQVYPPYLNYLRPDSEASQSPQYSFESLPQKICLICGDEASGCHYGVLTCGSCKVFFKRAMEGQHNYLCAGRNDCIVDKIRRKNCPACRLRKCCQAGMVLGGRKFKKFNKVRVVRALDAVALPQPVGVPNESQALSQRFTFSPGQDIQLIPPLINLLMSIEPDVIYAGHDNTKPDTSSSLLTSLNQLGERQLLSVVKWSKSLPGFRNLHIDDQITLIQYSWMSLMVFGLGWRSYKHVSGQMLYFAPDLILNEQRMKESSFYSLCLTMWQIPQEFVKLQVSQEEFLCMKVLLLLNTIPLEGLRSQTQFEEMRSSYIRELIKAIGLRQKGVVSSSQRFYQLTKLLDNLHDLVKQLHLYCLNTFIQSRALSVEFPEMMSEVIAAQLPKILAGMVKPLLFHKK

The nature of assay [9]: TOX21_PR_BLA_Followup_Agonist_viability: Viability Assessment in the Tox21 HEK293 Progesterone Receptor (PR) Agonism Beta-lactamase Follow-Up Assay (AID 2283935).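 Note: signal loss means lower viability so actives are cytotoxic.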 Put shortly:
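Run multiplexed with the beta-lactamase FRET read, this endpoint measures ATP by CellTiter-Glo luminescence (30 min, room temperature). PR-UAS-bla HEK293T cells received compound 6 hr after plating and were then incubated 16 hr at 37C in 2% stripped serum.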

A short description of assay [10]: TOX21_PR_LUC_Followup_Antagonist_viability: Viability Assessment in the Tox21 HEK293 Progesterone Receptor (PR) Antagonism Luciferase Follow-Up Assay (AID 2283940). In short, it runs like this: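 Viability counter-readout: cellular ATP measured by luciferase luminescence after 16 h compound exposure at 37C of HEK293-PR-A-luc cells, which had been cultured in charcoal-stripped serum and seeded 5 h beforehand.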

Assay [11] can be described thus: ACEA_ER_AUC_viability: ACEA Biosciences xCELLigence Real-Time Cell Analysis on Estrogen Receptor Agonism for Viability (AID 2283782).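 Note: hit means loss of impedance signal meaning reduced cell growth or viability.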 In short, it runs like this:
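Read-out: real-time electrical impedance (RT-CES) area under curve, loss of signal taken as reduced viability, normalized to DMSO baseline. T-47D cells, charcoal-stripped serum medium, compounds up to 100 uM final, continuous exposure, 80 h.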

Records with an inconclusive call do not appear. Active and inactive are the calls of the source. Rule for the calls: active = hit-call score of the fitted dose curve at least 0.9, where 1 is the maximum; inconclusive = response in the unintended direction; inactive = score below 0.9.

As to `CC(Cl)C(C)Cl` (stereo unspecified), the outcome in [1], in assay [2] and in [3] was inactive.

In the case of `ClP(Cl)(Cl)(Cl)Cl`, the outcome in [1], in [4] and in assay [5] was inactive.

As to `CCCN(CCC)CCc1c[nH]c2ccccc12`, the result in [1], in assay [4], in assay [6] and in assay [5] was inactive.

Take `Cn1cc(C2=C(c3cn(C4CCN(Cc5ccccn5)CC4)c4ccccc34)C(=O)NC2=O)c2ccccc21`: the outcome in [1], in [3] and in assay [5] was inactive. Moreover, the AC50 in assay [4] is 12 µM (active).

As for `c1csc(C2(N3CCCCC3)CCCCC2)c1`, the outcome in assay [1], in [4], in [3] and in assay [5] was inactive.

Consider `CC(C)=CCOc1c2occc2cc2ccc(=O)oc12`, for which the result in assay [1], in assay [2], in assay [3], in assay [6] and in assay [5] was inactive.

As for `CCCC[N+]1(C)CCCC1` (tested in a mixture with another compound), the outcome in assay [1], in assay [4] and in assay [3] was inactive. Moreover, in assay [5], the half-maximal activity concentration (AC50) was 86.9 µM (active).

As to `CN1c2ccccc2C(NCCCCCCC(=O)O)c2ccc(Cl)cc2S1(=O)=O` (stereo unspecified), the outcome in assay [1], in assay [4], in assay [3] and in assay [5] was inactive.

As to `COc1ccccc1N1CCNCC1`, the outcome in assay [1], in assay [3], in [6] and in assay [5] was inactive.

Regarding `CCC(=O)O[C@@](Cc1ccccc1)(c1ccccc1)[C@@H](C)CN(C)C`, the result in [7], in assay [4], in [2], in [3], in [6] and in assay [5] was inactive.

Regarding `C=CCBr`, the outcome in assay [7], in assay [4] and in [3] was inactive.

In the case of `NC(=O)CN1CC(O)CC1=O` (stereo unspecified), the outcome in assay [1], in [6] and in assay [5] was inactive.

As for `C=CCN1C[C@H](C)N([C@H](c2ccc(C(=O)N(CC)CC)cc2)c2cccc(OC)c2)C[C@H]1C`, the result in assay [1], in [2], in assay [3] and in [5] was inactive.

With `C[C@]12C=CC(=O)C=C1CC[C@@H]1[C@@H]2CC[C@@]2(C)[C@H]1CC[C@]2(C)O`, the result in assay [1], in assay [3], in assay [5], in [8], in [9] and in [10] was inactive.

Take `Cn1c(CCCC(=O)O)nc2cc(N(CCCl)CCCl)ccc21`: the AC50 was 27.1 µM (active) in assay [1], 33.1 µM (active) in assay [3] and 32.4 µM (active) in [5]. In assay [2], the compound was classed as inactive.

On to `C[C@@H](Cc1ccccc1)N(C)C`, for which the result in [1], in assay [2], in assay [3] and in [5] was inactive.

For `CNC(C)Cc1ccccc1` (stereo unspecified), the outcome in assay [1] and in assay [3] was inactive.

In the case of `C=CCC1([C@H](C)CCC)C(=O)NC(=O)NC1=O`, the result in [1], in assay [3], in assay [6] and in assay [5] was inactive.

Take `COC(=O)C(Cl)C(=O)OC`: the outcome in assay [1], in assay [2], in assay [6] and in [5] was inactive.

As for `CC(C)=CCN1CC[C@@]2(C)c3cc(O)ccc3C[C@@H]1[C@@H]2C`, the AC50 in assay [1] was 86.2 µM (active). Also, the compound was called inactive in assay [6] and in assay [5].

Regarding `COC(=O)C1(O)c2ccccc2-c2ccccc21`, the outcome in [1], in assay [3], in assay [6] and in assay [11] was inactive.

For the compound `CN(C)CCc1ccc(O)cc1`, the outcome in assay [1], in assay [3] and in assay [5] was inactive.

Take `ClCC(Cl)(Cl)Cl`: the result in assay [1], in assay [3] and in assay [6] was inactive.

`O=C([O-])c1ccccn1.O=C([O-])c1ccccn1.O=C([O-])c1ccccn1.[Cr+3]`: the compound was called inactive in assay [7], in assay [4], in [3], in [6] and in assay [5].

Take `CC(=O)O[C@H]1CC[C@H]2[C@@H]3CCC4=CC(=O)CCC4=C3C=C[C@]12C`: the result in [7], in assay [4], in assay [2], in [3] and in assay [5] was inactive.

Regarding `CNC(=O)Oc1ccccc1C1OCCO1`, the result in assay [1], in assay [3], in assay [6] and in assay [5] was inactive.

`CN(C)C(=O)Nc1cccc(OC(=O)NC(C)(C)C)c1`: the compound was called inactive in assay [7] and in assay [4].

With `FC(Cl)(Cl)Cl`, the result in assay [1] and in [6] was inactive.
